# In all, about 5,500 compounds went through this assay and about 2,000 (36%) were called active. About 18% were inconclusive and are not listed. Some of the results follow. A number with no mark means an inactive call. Cut-off read from the data, not from the text of the source: active = normalized growth mostly below about 0.91 (no sharp cut-off); inconclusive = no clear call, values can overlap the other calls; inactive = mostly above about 0.92.
# Assay: chemical genetic growth profiling, strain panel (AID 1159580);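 note: tested at 20 µM; growth read once vehicle control cultures reached saturation at 30 °C; 1 = growth at the plate median or of vehicle wells; lower values mean less growth of the strain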
# Details: growth OD
smiles,measurement,setting,value
COc1ccc(C2C(=O)c3ccccc3C2=O)cc1,normalized growth,"S. cerevisiae deletion strains, locus YJR066W, strain TOR1, hits give low values",0.897
same,normalized growth,"S. cerevisiae deletion strains, locus YJR075W, strain HOC1, hits give low values",0.983
same,normalized growth,"S. cerevisiae deletion strains, locus YKL009W, strain mrt4, hits give low values",0.958
same,normalized growth,"S. cerevisiae deletion strains, locus YKL068W, hits give low values",0.987
same,normalized growth,"S. cerevisiae deletion strains, locus YKL085W, strain MDH1 (second series), hits give low values",0.983
same,normalized growth,"S. cerevisiae deletion strains, locus YKL085W, strain MDH1, hits give low values",0.983
same,normalized growth,"S. cerevisiae deletion strains, locus YKL160W, strain elf1, hits give low values",0.998
same,normalized growth,"S. cerevisiae deletion strains, locus YKR001C, strain vps1, hits give low values",1
same,normalized growth,"S. cerevisiae deletion strains, locus YKR026C, strain gcn3, hits give low values",0.96
same,normalized growth,"S. cerevisiae deletion strains, locus YKR091W, strain srl3, hits give low values",1.01
same,normalized growth,"S. cerevisiae deletion strains, locus YLL001W, strain dnm1, hits give low values",0.997
same,normalized growth,"S. cerevisiae deletion strains, locus YLL026W, hits give low values",0.966
same,normalized growth,"S. cerevisiae deletion strains, locus YLL041C, strain sdh2, hits give low values",0.982
same,normalized growth,"S. cerevisiae deletion strains, locus YLR027C, strain aat2, hits give low values",0.997
same,normalized growth,"S. cerevisiae deletion strains, locus YLR039C, strain RIC1, hits give low values",0.993
same,normalized growth,"S. cerevisiae deletion strains, locus YLR058C, strain SHM2, hits give low values",0.993
same,normalized growth,"S. cerevisiae deletion strains, locus YLR102C, strain apc9, hits give low values",0.989
same,normalized growth,"S. cerevisiae deletion strains, locus YLR113W, strain HOG1, hits give low values",0.767 (active)
same,normalized growth,"S. cerevisiae deletion strains, locus YLR221C, strain rsa3, hits give low values",1
same,normalized growth,"S. cerevisiae deletion strains, locus YLR258W, strain gsy2, hits give low values",1.01
same,normalized growth,"S. cerevisiae deletion strains, locus YLR262C, strain YPT6 (second series), hits give low values",0.987
same,normalized growth,"S. cerevisiae deletion strains, locus YLR262C, strain YPT6, hits give low values",1.01
same,normalized growth,"S. cerevisiae deletion strains, locus YLR268W, strain sec22, hits give low values",1.01
same,normalized growth,"S. cerevisiae deletion strains, locus YLR320W, strain mms22, hits give low values",1.02
same,normalized growth,"S. cerevisiae deletion strains, locus YLR330W, strain CHS5, hits give low values",1
same,normalized growth,"S. cerevisiae deletion strains, locus YLR342W, strain FKS1 (second series), hits give low values",1.02
same,normalized growth,"S. cerevisiae deletion strains, locus YLR342W, strain FKS1, hits give low values",1
same,normalized growth,"S. cerevisiae deletion strains, locus YLR357W, strain rsc2, hits give low values",1.09
same,normalized growth,"S. cerevisiae deletion strains, locus YLR370C, strain arc18, hits give low values",1
same,normalized growth,"S. cerevisiae deletion strains, locus YLR371W, strain rom2, hits give low values",1.01
same,normalized growth,"S. cerevisiae deletion strains, locus YLR384C, strain iki3, hits give low values",0.992
same,normalized growth,"S. cerevisiae deletion strains, locus YLR418C, strain cdc73, hits give low values",0.957
same,normalized growth,"S. cerevisiae deletion strains, locus YML016C, strain PPZ1, hits give low values",1.01
same,normalized growth,"S. cerevisiae deletion strains, locus YML032C, strain rad52, hits give low values",1.01
same,normalized growth,"S. cerevisiae deletion strains, locus YML120C, strain ndi1, hits give low values",0.992
same,normalized growth,"S. cerevisiae deletion strains, locus YML124C, strain tub3, hits give low values",0.994
same,normalized growth,"S. cerevisiae deletion strains, locus YMR058W, strain fet3, hits give low values",0.979
same,normalized growth,"S. cerevisiae deletion strains, locus YMR078C, strain ctf18, hits give low values",0.99
same,normalized growth,"S. cerevisiae deletion strains, locus YMR125W, strain sto1, hits give low values",0.994
same,normalized growth,"S. cerevisiae deletion strains, locus YMR129W, hits give low values",0.972
same,normalized growth,"S. cerevisiae deletion strains, locus YMR205C, strain PFK2, hits give low values",1.01
same,normalized growth,"S. cerevisiae deletion strains, locus YMR223W, strain ubp8, hits give low values",0.976
same,normalized growth,"S. cerevisiae deletion strains, locus YMR231W, strain pep5, hits give low values",1.02
same,normalized growth,"S. cerevisiae deletion strains, locus YMR307W, strain GAS1, hits give low values",1.04
same,normalized growth,"S. cerevisiae deletion strains, locus YNL067W, strain RPL9B, hits give low values",0.932
same,normalized growth,"S. cerevisiae deletion strains, locus YNL071W, strain lat1, hits give low values",0.986
same,normalized growth,"S. cerevisiae deletion strains, locus YNL128W, strain TEP1, hits give low values",0.977
same,normalized growth,"S. cerevisiae deletion strains, locus YNL153C, strain GIM3, hits give low values",0.997
same,normalized growth,"S. cerevisiae deletion strains, locus YNL183C, strain NPR1, hits give low values",0.882
same,normalized growth,"S. cerevisiae deletion strains, locus YNL209W, strain ssb2, hits give low values",0.992
same,normalized growth,"S. cerevisiae deletion strains, locus YNL233W, strain BNI4, hits give low values",1
same,normalized growth,"S. cerevisiae deletion strains, locus YNL248C, strain rpa49, hits give low values",1.05
same,normalized growth,"S. cerevisiae deletion strains, locus YNL250W, strain rad50, hits give low values",0.987
same,normalized growth,"S. cerevisiae deletion strains, locus YNL271C, strain bni1, hits give low values",0.983
same,normalized growth,"S. cerevisiae deletion strains, locus YNL298W, strain CLA4, hits give low values",0.976
same,normalized growth,"S. cerevisiae deletion strains, locus YNL307C, strain MCK1, hits give low values",1.01
same,normalized growth,"S. cerevisiae deletion strains, locus YNL322C, strain KRE1 (second series), hits give low values",0.961
same,normalized growth,"S. cerevisiae deletion strains, locus YNR049C, strain mso1, hits give low values",0.982
same,normalized growth,"S. cerevisiae deletion strains, locus YNR052C, strain pop2, hits give low values",0.987
same,normalized growth,"S. cerevisiae deletion strains, locus YOL012C, strain htz1",0.937
same,normalized growth,"S. cerevisiae deletion strains, locus YOL147C, strain pex11, hits give low values",0.992
same,normalized growth,"S. cerevisiae deletion strains, locus YOR001W, strain rrp6, hits give low values",1.02
same,normalized growth,"S. cerevisiae deletion strains, locus YOR061W, strain CKA2, hits give low values",0.999
same,normalized growth,"S. cerevisiae deletion strains, locus YOR069W, strain VPS5, hits give low values",0.997
same,normalized growth,"S. cerevisiae deletion strains, locus YOR070C, strain gyp1, hits give low values",1
same,normalized growth,"S. cerevisiae deletion strains, locus YOR080W, strain dia2, hits give low values",1.02
same,normalized growth,"S. cerevisiae deletion strains, locus YOR083W, strain WHI5, hits give low values",1.01
same,normalized growth,"S. cerevisiae deletion strains, locus YOR106W, strain vam3, hits give low values",1.04
same,normalized growth,"S. cerevisiae deletion strains, locus YOR136W, strain idh2, hits give low values",0.984
same,normalized growth,"S. cerevisiae deletion strains, locus YOR144C, strain elg1, hits give low values",0.997
same,normalized growth,"S. cerevisiae deletion strains, locus YOR184W, strain ser1, hits give low values",0.998
same,normalized growth,"S. cerevisiae deletion strains, locus YOR231W, strain MKK1, hits give low values",0.878
same,normalized growth,"S. cerevisiae deletion strains, locus YOR265W, strain rbl2, hits give low values",0.995
same,normalized growth,"S. cerevisiae deletion strains, locus YOR270C, strain vph1, hits give low values",1.07
same,normalized growth,"S. cerevisiae deletion strains, locus YOR290C, strain snf2, hits give low values",1
same,normalized growth,"S. cerevisiae deletion strains, locus YOR316C, strain cot1, hits give low values",0.983
same,normalized growth,"S. cerevisiae deletion strains, locus YPL051W, strain arl3, hits give low values",1.03
same,normalized growth,"S. cerevisiae deletion strains, locus YPL078C, strain atp4, hits give low values",1
same,normalized growth,"S. cerevisiae deletion strains, locus YPL106C, strain sse1, hits give low values",1.03
same,normalized growth,"S. cerevisiae deletion strains, locus YPL240C, strain hsp82, hits give low values",0.984
same,normalized growth,"S. cerevisiae deletion strains, locus YPL256C, strain CLN2, hits give low values",0.817 (active)
same,normalized growth,"S. cerevisiae deletion strains, locus YPR119W, strain clb2, hits give low values",0.998
same,normalized growth,"S. cerevisiae deletion strains, locus YPR141C, strain kar3, hits give low values",0.977
same,normalized growth,"S. cerevisiae deletion strains, locus YPR163C, strain tif3, hits give low values",0.995
same,normalized growth,"S. cerevisiae deletion strains, locus YPR167C, strain met16, hits give low values",0.998
same,normalized growth,"S. cerevisiae deletion strains, strain wtn01, hits give low values",0.991
same,normalized growth,"S. cerevisiae strains, strain wild type, hits give low values",1

# Reference: PubChem BioAssay AID1159580 (chemical genetic matrix, 2015)
